# Data: PubChem BioAssay AID2284358 (EPA ToxCast)
# Results filed as inconclusive are left out. The source made the active and inactive calls. Rule for the calls: active = hit-call score of the fitted dose curve at least 0.9, where 1 is the maximum; inconclusive = response in the unintended direction; inactive = score below 0.9.
# Target: zebrafish Retinoid X Receptor beta (RXRb), rxrba (gene 30530) (UniProt Q7SYN5)
# Assay: ATG_zfRXRb_EcoTox2: Attagene TRANS-FACTORIAL EcoTox-2 HepG2 Assay for zebrafish Retinoid X Receptor beta (RXRb)
# Protocol: ATG_EcoTox2 is a cell-based, multiplexed assay created by modifying the existing Attagene TRANS-FACTORIAL system to include a panel of nuclear receptors from some or all the following species: human (Homo sapiens), african clawed frog (Xenopus laevis), rainbow trout (Oncorhynchus mykiss), japanese medaka (Oryzias latipes), and zebrafish (Danio rerio). The ECOTOX2-FACTORIAL format uses HepG2, a human liver cell line, with measurements taken at 24 hours after chemical dosing in a 24-well plate. ATG_zfRXRb_EcoTox2 is one of 29 assay components calculated in the ATG_EcoTox2 assay. It is designed to make measurements of mRNA induction, a form of inducible reporter, as detected with fluorescence intensity signals by Reverse transcription polymerase chain reaction (RT-PCR) and Capillary electrophoresis technology.The assay endpoint ATG_zfRXRb_EcoTox2 was analyzed in the positive analysis fitting direction relative to DMSO as the negative control and baseline of activity. Using a type of inducible reporter, measures of mRNA for gain-of-signal activity can be used to understand the reporter gene at the transcription factor-level as they relate to the gene RXRb. Furthermore, this assay endpoint can be referred to as a primary readout, because this assay has produced multiple assay endpoints where this one serves a reporter gene function. […]
# Human liver HepG2 cells are transiently transfected with multiple reporter transcription units (MRTUs) in 6-well plates using FuGene 6 reagent (Roche; 3 ml FuGene/1 mg DNA). […] A major difference between the CIS and TRANS system is that in CIS activities of endogenous TFs are measured, whereas the TRANS assay evaluates changes in activities of exogenous, chimeric NR-Gal4 proteins. […] The fragments were purified using Qiaquick PCR columns (Qiagen), analyzed on an ABI 3130xL genetic analyzer (Applied Biosystems) with peak positions identified by using a set of X-rhodamine (ROX)-labeled MapMarker1000 molecular weight standards (BioVentures). […]
# Sequence of zebrafish Retinoid X Receptor beta (RXRb), rxrba (gene 30530) (Q7SYN5 whole entry, looked up): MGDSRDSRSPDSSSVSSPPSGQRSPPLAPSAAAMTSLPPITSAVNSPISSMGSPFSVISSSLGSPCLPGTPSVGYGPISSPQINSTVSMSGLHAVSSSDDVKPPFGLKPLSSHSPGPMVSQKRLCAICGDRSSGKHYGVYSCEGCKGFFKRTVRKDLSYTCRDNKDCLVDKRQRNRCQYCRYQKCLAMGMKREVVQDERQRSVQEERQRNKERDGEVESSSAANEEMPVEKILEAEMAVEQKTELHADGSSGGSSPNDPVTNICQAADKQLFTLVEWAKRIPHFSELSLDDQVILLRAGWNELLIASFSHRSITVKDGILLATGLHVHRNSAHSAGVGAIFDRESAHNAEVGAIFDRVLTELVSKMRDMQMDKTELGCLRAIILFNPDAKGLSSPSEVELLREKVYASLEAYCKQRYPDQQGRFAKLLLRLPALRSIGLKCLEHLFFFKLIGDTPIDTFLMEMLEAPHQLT
SMILES,outcome,AC50
O=S(=O)(O)C(F)(F)C(F)(F)C(F)(F)C(F)(F)C(F)(F)C(F)(F)F,inactive,
[Cl][Sn]([c]1ccccc1)([c]1ccccc1)[c]1ccccc1,,95.2 nM (active)
O=P(Oc1ccccc1)(Oc1ccccc1)Oc1ccccc1,inactive,
